Data reported in PubChem BioAssay (Tox21).
Where “and” joins values, the source holds several entries; their conditions need not be identical. Equal values may be shown once. Results filed as inconclusive are left out. Entries that show only a call come without a potency. Values without a mark were called inactive. Calls of active or inactive are those of the source. The call rests on the fitted dose curve; in most records, active means well fitted cell-killing curve with a large enough effect in the repeat runs; inconclusive means weak or mixed curves, or effect the other way; inactive means no such curve, though single readings can be large or run the other way.

test: qHTS assay to identify small molecule antagonists of the glucocorticoid receptor (GR) signaling pathway - cell viability counter screen (AID 720693); conditions: GR-bla HeLa viability, CellTiter-Glo luminescence, 18 h, with 5 nM dexamethasone present; series mostly up to 58.5 µM; further: nearly all actives have a fitted effect of over 55% in size

Compound	Potency	viability change, negative = cytotoxic
Fc1ccccc1[C@@H](F)COC1CCC(Nc2ncnc3[nH]ncc23)CC1 (some centres undefined)	inactive	
CC(C)=CC=O	inactive	
CC(=O)Nc1ccc(N)cc1	inactive	
O=C(N/N=C/c1ccc([N+](=O)[O-])o1)c1ccc(O)cc1	inactive	
O=S1OCCO1	inactive	
CCOC(=O)CC(=O)C(=O)OCC	inactive	
CC(COc1ccc(C(C)(C)C)cc1)OS(=O)OCCCl (centres undefined)	inactive	
CCCOC(=O)c1ccc(C(=O)OCCC)nc1	inactive	
CCCCCCCCCCCCCCCCBr	inactive	
C=CC(=C)CCCC(C)(C)OC(C)=O	inactive	
OCC1CC=CCC1 (centres undefined)	inactive	
COc1cc2ncnc(Nc3ccc(F)c(Cl)c3)c2cc1OCCCN1CCOCC1	inactive	
CO[C@H]1C=CO[C@@]2(C)Oc3c(C)c(O)c4c(O)c(c5c(c4c3C2=O)=NC2(CCN(CC(C)C)CC2)N=5)NC(=O)/C(C)=C\C=C/[C@H](C)[C@H](O)[C@@H](C)[C@@H](O)[C@@H](C)[C@H](OC(C)=O)[C@@H]1C	inactive	
CCCCCC=CCC=CCCCCCCCC(=O)OCC	inactive	
COc1cc2c(N3CCN(C(=O)Nc4ccc(OC(C)C)cc4)CC3)ncnc2cc1OCCCN1CCCCC1	inactive	
CC(=O)[C@H]1CC[C@H]2[C@@H]3C=CC4=CC(=O)CC[C@@]4(C)[C@@H]3CC[C@]12C	inactive	
CCCCCCCCCCCCCCC[C@H](O)[C@@H](N)CO	inactive	
O=C(O)c1cccnc1C(=O)O	inactive	
Oc1ccc(Nc2ccccc2)cc1	inactive	

Compound	Potency	viability change, negative = cytotoxic
CC1(C)C2=CCCC(C)(C)[C@]23CC[C@H]1C3	inactive	
COC(=O)[C@@H]1CC2=CC(=O)CC[C@]2(C)[C@@]23O[C@@H]2C[C@@]2(C)[C@@H](CC[C@@]24CCC(=O)O4)[C@H]13	inactive	
COCC(O)CO (centres undefined)	inactive	
CCC(=O)OC/C=C/c1ccccc1	inactive	
O=C(CCC1CCN(Cc2ccccc2)CC1)c1ccc2c(c1)NCCCC2	inactive	
CCc1cccc(N(C)C(N)=Nc2cccc3ccccc23)c1	inactive	
O=Cc1c(Cl)cccc1Cl	inactive	
c1cnc2c(n1)CCCC2	inactive	
C[Si]1(C)O[Si](C)(C)O[Si](C)(C)O1	inactive	
COC(OC)(C(=O)c1ccccc1)c1ccccc1	inactive	
CC(C)CCCC(=O)O	inactive	
CCCOCCOCCO	inactive	
CC1CN(c2cc3c(cc2F)c(=O)c(C(=O)O)cn3-c2ccc(F)cc2F)CCN1 (centres undefined)	inactive	
CC(C)(CCl)c1ccccc1	inactive	
Nc1ccc(Cl)cc1[N+](=O)[O-]	inactive	
CC(Cl)C(Cl)Cl (centres undefined)	inactive	
Cc1nc2ccccc2s1	inactive	
C=CCCCCCCCCCCCCCCCC		-0.145% [at 7.04 µM]

test: qHTS assay for identifying genotoxic compounds that show differential cytotoxicity against isogenic chicken DT40 cell lines with known DNA damage response pathways - wild type cell line (AID 743012); conditions: DT40 wild type chicken cells viability, CellTiter-Glo, 40 h; series mostly up to 68.4 µM; further: nearly all actives have a fitted effect of over 60% in size; further: potency means the concentration at half of the fitted maximal effect
Method in brief: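 Quantitative HTS on parental DT40 cells: 40 h compound treatment at 37 C/5% CO2, with viability then determined by CellTiter-Glo luminescence. Values serve as the DNA repair-proficient reference for differential cytotoxicity.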

Compound	Potency	activity change, negative = cytotoxicity
Fc1ccccc1[C@@H](F)COC1CCC(Nc2ncnc3[nH]ncc23)CC1 (some centres undefined)	15.4 µM (active)	
CC(C)=CC=O	inactive	
CC(=O)Nc1ccc(N)cc1	inactive	
O=C(N/N=C/c1ccc([N+](=O)[O-])o1)c1ccc(O)cc1	4.52 µM (active)	
O=S1OCCO1	inactive	
CCOC(=O)CC(=O)C(=O)OCC	inactive	
CC(COc1ccc(C(C)(C)C)cc1)OS(=O)OCCCl (centres undefined)	inactive	
CCCOC(=O)c1ccc(C(=O)OCCC)nc1	inactive	
CCCCCCCCCCCCCCCCBr	inactive	
C=CC(=C)CCCC(C)(C)OC(C)=O	inactive	
OCC1CC=CCC1 (centres undefined)	inactive	
COc1cc2ncnc(Nc3ccc(F)c(Cl)c3)c2cc1OCCCN1CCOCC1	26.6 µM (active)	
CO[C@H]1C=CO[C@@]2(C)Oc3c(C)c(O)c4c(O)c(c5c(c4c3C2=O)=NC2(CCN(CC(C)C)CC2)N=5)NC(=O)/C(C)=C\C=C/[C@H](C)[C@H](O)[C@@H](C)[C@@H](O)[C@@H](C)[C@H](OC(C)=O)[C@@H]1C	16.8 µM (active) and 42.3 µM (active)	
CCCCCC=CCC=CCCCCCCCC(=O)OCC	inactive	
COc1cc2c(N3CCN(C(=O)Nc4ccc(OC(C)C)cc4)CC3)ncnc2cc1OCCCN1CCCCC1	6.68 µM (active)	
CC(=O)[C@H]1CC[C@H]2[C@@H]3C=CC4=CC(=O)CC[C@@]4(C)[C@@H]3CC[C@]12C	4.03 µM (active)	
CCCCCCCCCCCCCCC[C@H](O)[C@@H](N)CO	inactive	
O=C(O)c1cccnc1C(=O)O	inactive	
Oc1ccc(Nc2ccccc2)cc1	5.45 µM (active)	

Compound	Potency	activity change, negative = cytotoxicity
CC1(C)C2=CCCC(C)(C)[C@]23CC[C@H]1C3	54.5 µM (active)	
COC(=O)[C@@H]1CC2=CC(=O)CC[C@]2(C)[C@@]23O[C@@H]2C[C@@]2(C)[C@@H](CC[C@@]24CCC(=O)O4)[C@H]13	inactive	
COCC(O)CO (centres undefined)	inactive	
CCC(=O)OC/C=C/c1ccccc1	inactive	
O=C(CCC1CCN(Cc2ccccc2)CC1)c1ccc2c(c1)NCCCC2	2.37 µM (active)	
CCc1cccc(N(C)C(N)=Nc2cccc3ccccc23)c1	5.96 µM (active)	
O=Cc1c(Cl)cccc1Cl	inactive	
c1cnc2c(n1)CCCC2	inactive	
C[Si]1(C)O[Si](C)(C)O[Si](C)(C)O1	inactive	
COC(OC)(C(=O)c1ccccc1)c1ccccc1	54.4 µM (active)	
CC(C)CCCC(=O)O	inactive	
CCCOCCOCCO	inactive	
CC1CN(c2cc3c(cc2F)c(=O)c(C(=O)O)cn3-c2ccc(F)cc2F)CCN1 (centres undefined)	inactive	
CC(C)(CCl)c1ccccc1	inactive	
Nc1ccc(Cl)cc1[N+](=O)[O-]	inactive	
CC(Cl)C(Cl)Cl (centres undefined)	inactive	
Cc1nc2ccccc2s1	inactive	
C=CCCCCCCCCCCCCCCCC		-12.1% [at 8.52 µM]
